Assay results taken from PubChem BioAssay AID1851 (National Center for Advancing Translational Sciences (NCATS), 2009).
Hit rate of the full screen: of about 16,000 compounds, about 5,700 (36%) were called active. Another 24% or so got no clear call; they are omitted. The call rests on the fitted dose curve; in most records, active means well fitted curve in the direction sought with a large enough effect; inconclusive means small, poorly fitted or top-dose-only effect, or effect the other way; inactive means no such curve, though single readings can be large or run the other way. The list shows a part of the results.

target: Cytochrome P450 1A2 (Homo sapiens) (UniProt P05177); assay: Cytochrome panel assay with activity outcomes; details: recombinant CYP, pro-luciferin dealkylation, luminescence, p450-cyp1a2; series mostly up to 57.1 µM; activity, negative = inhibition: at the top concentration
On the % scale 0 is the no-effect control and ±100 the full control effect.

Cytochrome P450 1A2 (Homo sapiens), sequence (P05177 whole entry, looked up): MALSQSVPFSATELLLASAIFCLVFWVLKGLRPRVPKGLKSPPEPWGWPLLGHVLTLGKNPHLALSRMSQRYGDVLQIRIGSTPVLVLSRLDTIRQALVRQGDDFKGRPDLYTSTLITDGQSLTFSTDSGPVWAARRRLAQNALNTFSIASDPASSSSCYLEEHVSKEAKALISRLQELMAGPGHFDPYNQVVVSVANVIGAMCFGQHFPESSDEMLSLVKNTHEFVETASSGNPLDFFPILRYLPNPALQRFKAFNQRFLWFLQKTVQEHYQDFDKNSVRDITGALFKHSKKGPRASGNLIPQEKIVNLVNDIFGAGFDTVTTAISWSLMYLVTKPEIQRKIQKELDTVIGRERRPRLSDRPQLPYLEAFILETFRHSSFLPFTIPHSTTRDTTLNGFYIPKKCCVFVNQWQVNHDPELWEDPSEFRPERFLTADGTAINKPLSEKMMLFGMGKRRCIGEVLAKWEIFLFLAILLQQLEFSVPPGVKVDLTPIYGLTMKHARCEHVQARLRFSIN

activity, negative = inhibition, inactive:
CCC(C(=O)NC(C)(C)C)N(C(=O)Cn1nnc(-c2cccs2)n1)c1cnc2ccccc2c1 (stereo not given) -18.4%
O=C1[C@H]2[C@H]3[C@H](O)[C@H](O)C/C(=N/OCc4ccccc4)[C@H]3CC[C@@H]2C(=O)N1C[C@@H]1CCCO1 -4.81% [at 11.4 µM]
CCCCOc1ccc(/C=C/C(=O)NCCc2nc3ccccc3[nH]2)cc1 -24.1%
CC1CCCC(NC(=O)C2CCN(S(=O)(=O)N3CCC4(CC3)OCCO4)CC2)C1C (stereo not given) 0.237%
COc1ccc(Oc2ncc3nc(-c4cn(C)c5ccccc45)c(=O)n(C)c3n2)cc1 -15.1%
O=C(c1csnn1)N1CCC2(CCCN(c3ccccc3)C2)CC1 -20.2%
C=CCn1c(C)c(C(C)=O)c(N2CCN(c3ccccc3)CC2)nc1=S -17.6%
CC(=O)Nc1nnc(S(N)(=O)=O)s1 -2.87% [at 25.6 µM]
CC1CCCC(C)N1CC(O)COCC1COc2ccccc2O1 (stereo not given) 8.29%
CCOC(=O)N1CCC(NC(=O)CCC(=O)N2CCOc3ccccc32)CC1 -14.2%
COc1ccc(OC)c(Nc2nc(-c3sc(NC(=O)c4ccccc4)nc3C)cs2)c1 -16%
Cn1sc(NC(=O)c2ccccc2)nc1=O -23%
O=C(CCCN1CC=C(n2c(=O)[nH]c3ccccc32)CC1)c1ccc(F)cc1 -11% [at 25.6 µM]
O=C(Nc1ccc(Cl)cc1)NC1CCCCC1 -20.7%
CO[C@H]1OC[C@@]2(C)[C@@H]3C4=C(CN2C(=O)OC(C)(C)C)[C@H](C)[C@H](CO)[C@H](CO)[C@H]4CC[C@H]13 -18.6%
O=C1CC(=O)C(n2cncn2)C(c2cccc(Cl)c2)C1 (stereo not given) 6.34%
CCCCCCN1C=CC(=C/C=C(\C#N)C(=O)OCC)C=C1 -22.3%
CC(C)NC(=O)N1CC[C@@]2(CCCN(S(=O)(=O)c3ccccc3)C2)C1 -2.4%
O=C(NCCCN1CCN(c2ccccc2F)CC1)C1CCC(=O)N1C1CCCCC1 (stereo not given) 0.883%
COc1ccc(Cc2ccccc2C(=O)O)c2ccccc12 2.81% [at 2.29 µM]
CCn1c(CSCc2ccc(C)cc2)nnc1SCC(=O)NCc1ccccc1 -12.9%
CCCCCSc1nncc(=O)[nH]1 -14.7%
CC[C@H](C)[C@@H]1O[C@]2(CC[C@@H]1C)C[C@H]1C[C@H](CC=C(C)[C@@H](O[C@H]3C[C@H](OC)[C@H](O[C@H]4C[C@H](OC)[C@H](O)[C@H](C)O4)[C@H](C)O3)[C@@H](C)C=CC=C3CO[C@@H]4[C@@H](O)C(C)=C[C@H](C(=O)O1)[C@@]34O)O2 -8.74%
COc1ccc(N2CCN(C(=S)Nc3cc(C)cc(C)c3)CC2)cc1 -5.23%
Cc1cc(C)n2nc(SCN3C(=O)c4ccccc4C3=O)nc2n1 18.7% [at 11.4 µM]
CS(=O)(=O)N1CCC2(CC1)CN(C(=O)Nc1cccc(C#N)c1)C2 -18.1%
CCCC(=O)N1c2ccccc2C(N(C(C)=O)c2ccccc2)CC1C (stereo not given) -9.48%
CC(C)NC(=O)N1CCCC2(CCN(S(=O)(=O)c3ccccc3)CC2)C1 -2.13%
Cc1ccccc1C(=N)c1ccccc1Cc1cccc2ccccc12 -17.6% [at 2.29 µM]
C[n+]1ccc(/C=C/c2ccc(Br)cc2)cc1 -10.8%
O=S(=O)(c1ccc(Br)cc1)N1CCN(S(=O)(=O)c2ccc(Br)cc2)CC1 -11.2% [at 11.4 µM]
COc1cc(C(=O)NC(=S)Nc2ccc3oc(=O)ccc3c2)cc(OC)c1OC -0.189%
CCOC(=O)Oc1c(OC)cc(C(=O)O[C@H]2C[C@H]3CN4CCc5c([nH]c6cc(OC)ccc56)[C@@H]4C[C@H]3[C@@H](C(=O)OC)[C@@H]2OC)cc1OC -4.49% [at 25.6 µM]
C#C[C@@]1(O)CC[C@@H]2[C@@H]3CCC4=CC(=O)CC[C@@H]4[C@H]3CC[C@]21C -14.1% [at 25.6 µM]
CCc1ccc(NC(=O)CSc2nc3cc(C(=O)OC)ccc3c(=O)n2Cc2ccco2)cc1 -27.9%
C/C(=N\Nc1nnc(C)c(=O)[nH]1)C(=O)O -3.43%
COc1ccc(N2CCN(C(CNC(=O)C3CCCCC3)c3cccnc3)CC2)cc1 (stereo not given) -27.8%
COc1ccc(OC[C@@H](CO)OC)cc1 -13.3% [at 11.4 µM]
CS(=O)(=O)c1ccc(Cn2c3c(c4cc(F)cc(F)c42)CCC[C@H]3CC(=O)O)cc1 5.15%
CCOc1ccc(S(=O)(=O)NCc2ccc(F)cc2)c2cccnc12 -23%
NC(=O)C(=O)O 0.732%
CCN(CC)C(=O)CSc1nnc(CNc2ccc(F)cc2)o1 -25.8%
CCCCN(Cc1ccccc1)C(=O)c1cnc2n(c1=O)CCS2 -4.2%
COc1ccc(NC(=O)C(c2ccc(OC)cc2)N(C)C(=O)CNC(C)=O)cc1 (stereo not given) -5.37%
O=C(O)[C@H]1C[C@H](C(=O)O)N1 -1.37%
C[C@@H](c1ccccc1)N1C(=O)[C@H]2[C@@H]3[C@H](O)C=CC(=O)[C@H]3CC[C@H]2C1=O -9.41% [at 11.4 µM]
O=C(N/N=C/c1ccco1)/C(=C/c1cccc([N+](=O)[O-])c1)NC(=O)c1ccccc1 12.9%

AC50, inactive:
CCN(CC)CCN1C(=O)C(=O)/C(=C(/O)c2ccc(OC)cc2)C1c1cccs1 (stereo not given)

AC50, active:
COc1ccc(/C=C/C(=O)Nc2nc(C)cc(C)n2)cc1OC 5.01 µM
CCCNc1c(F)c(F)c2c(C)c3ccccc3nc2c1F 0.708 µM
Clc1ccc2c(c1)C(c1cccs1)=NNC(c1cccnc1)=N2 3.16 µM
COc1ccccc1-c1cc(Nc2ccn[nH]2)ncn1 0.631 µM
CCN(C(=S)Nc1ccccc1F)C1CCCCC1 15.8 µM
COCCn1c(=O)c(-c2ccc(OC)cc2)nc2cnc(OC)nc21 3.16 µM
CCc1cccc2c(-c3ccccc3)c3c(nc12)OCC3 0.316 µM
CC(C)C(=O)c1c(C(C)C)nn2ccccc12 0.631 µM
Clc1ccc2[nH]cc(-c3nnnn3-c3ccccc3)c2c1 7.94 µM
CN(C)c1ncc2nc(-c3ccc(Cl)cc3)c(=O)n(Cc3ccc(F)cc3)c2n1 5.01 µM
O=C(CSCc1ccccc1Cl)NN1C(=O)c2ccccc2C1=O 14.1 µM
O=C(CSc1nnc(SCc2cccc3ccccc23)s1)c1ccc2c(c1)OCO2 2.24 µM
COc1ncc2nc(-c3ccccc3)c(=O)n(-c3ccccc3)c2n1 2 µM
C=CCSc1nnc(-c2cc3c(C(F)(F)F)nn(C)c3s2)n1C 1.12 µM
COc1cc(OC)c(OC)cc1C=NCC1(c2ccccc2)CCCC1 8.91 µM
N#Cc1c(Cl)cccc1-n1ccnc1 1 µM
COC(=O)c1[nH]c2cccc(OC)c2c1NC(=O)CN(C)CC1OCCO1 14.1 µM
Cc1noc(C)c1-c1nccc(Nc2ccc(F)cc2)n1 0.398 µM
CCOC(=O)c1cc(C#N)c(Oc2ccccc2OC)nc1-c1ccccc1 0.708 µM
CCCCSCc1nc2nc(Cl)c(Cl)nc2[nH]1 3.16 µM
O=S(=O)(NCc1cc(-c2ccccc2Cl)no1)c1ccc(Cl)cc1 1 µM
CN(C)C(=O)c1ccc(-n2nc(C(F)(F)F)c3c2CCCC3)cc1 22.4 µM
O=S(=O)(/N=C(\Sc1ccccc1)c1ccccc1)c1ccc(Cl)cc1 8.91 µM
Cc1cc(NC(=O)Nc2ccc(F)cc2)no1 10 µM
CCOC(=O)CSc1n[nH]c(NC(=O)c2cccc(C(F)(F)F)c2)n1 3.16 µM
CCNc1ncc2nc(C)c(=O)n(Cc3cccc(OC)c3)c2n1 3.16 µM
COc1cc2ccccc2cc1C(=O)Nc1ccc(S(=O)(=O)Nc2cc(C)on2)cc1 25.1 µM
O=C1C=C(c2cccs2)CC(c2cccs2)C1n1cnc([N+](=O)[O-])c1 (stereo not given) 3.16 µM
O=C1OCCC1Sc1nnc(-c2ccc(O)cc2)o1 (stereo not given) 2.24 µM
Cc1ccc(S(=O)(=O)NNc2ccccc2)cc1 2.82 µM
OCCNCCCOc1cccc(Cl)c1Cl 0.2 µM
COc1ccc2[nH]cc(CCNc3ncncc3-c3ccccc3Cl)c2c1 0.631 µM
CCS(=O)(=O)c1ccc2oc(Nc3cc(C)cc(C)c3)nc2c1 5.01 µM
COc1ccc(C(C)=O)c(OC(=O)c2ccco2)c1 2 µM
CCCCOC(=O)CSc1nnc(-c2cc(OC)c(OC)c(OC)c2)o1 31.6 µM
COc1cccc(C(=O)Nc2nc3c(s2)CN(C)CC3)c1 12.6 µM
COc1ccc2c(c1)CCc1c(C(=O)N3CCCCCC3)noc1-2 6.31 µM
COc1ccc(/C=N/NC(=O)CCc2ccccc2)cc1O 25.1 µM
O=C(Nc1nccs1)c1sc2cc(Cl)ccc2c1Cl 0.112 µM
COc1ccc(Oc2c(Cl)cnn(-c3ccccc3)c2=O)cc1 7.08 µM
O=S(=O)(CC(O)COc1ccccc1Cl)c1ccccc1 (stereo not given) 22.4 µM
NC(=O)/C(=N\OC(=O)c1ccco1)c1nc(-c2ccc(Br)cc2)cs1 0.447 µM
CC1=CC(=C2C(=O)c3ccccc3C2=O)C=C(C)O1 0.2 µM
Cc1ccccc1C(=O)c1c[nH]c(C(=O)NCc2cccs2)c1 10 µM
O=c1c2ccccc2sc2c(CO)ccc(NCCN3CCCCC3)c12 1.58 µM
Clc1ccccc1-c1nc(N2CCNCC2)c2ccccc2n1 2.51 µM
CN(C)c1ccc(-c2cncnc2NCc2cccs2)cc1 0.398 µM
